For assay [1], the system named is Plasmodium falciparum Sir2 (PF13_0152, Sir2A). As to the kind of experiment: Plasmodium falciparum Sir2A binding compounds – biochemical, small-molecule microarray, 635 nm fluorescence, primary screen (AID 1098).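 Also: score merges spot fluorescence intensity with its signal-to-noise ratio.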 The note with it: fluorescence 635 nm, higher = more signal.
Assay [2] in a line: probe aDKK1 binding to arrayed compounds – biochemical, biotinylated probe, 635/667 nm fluorescence, primary screen (AID 1099).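 Also: score merges 667nm spot fluorescence with signal to noise across triplicate slides.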 The note with it: small-molecule microarray, higher = more signal.
Assay [3] can be described thus: probe aCHRDL2 binding to arrayed compounds – biochemical, biotinylated probe, 635/667 nm fluorescence, primary screen (AID 1100). The note with it: small-molecule microarray, higher = more signal.
Assay [4] can be described thus: change in splice reporter luminescence, either direction, cell-based, HEK293, spliceosome inhibition project, primary screen (AID 1101).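 Also: HEK293 cells carrying a splicing-competent luciferase reporter gene; test concentration not given here.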 Particulars: HEK293 splicing luciferase reporter, 24 h, higher = more signal, called active from +8 up or from −8 down. (Reporter assays use an easily measured gene product as a stand-in for the process of interest.)
Assay [5] concerns the target Fibroblast growth factor 10 (Homo sapiens) (UniProt O15520). The experiment in a line: compounds binding fibroblast growth factor 10 – biochemical, small-molecule microarray, 635 nm fluorescence, primary screen (AID 1102). The note with it: FGF10 binding, fluorescence 635 nm, higher = more signal.
Assay [6] deals with glycogen synthase kinase-3 (GSK3A per assay name; protocol says GSK3B). The experiment in a line: compounds binding glycogen synthase kinase-3 – biochemical, small-molecule microarray, 635 nm fluorescence, GSK3A, primary screen (AID 1103). Also: the record names both GSK3A and GSK3B. Particulars: fluorescence 635 nm, higher = more signal.
Assay [7] concerns the target Epidermal growth factor receptor (Homo sapiens) (UniProt P00533). The experiment in a line: compounds binding epidermal growth factor receptor – biochemical, small-molecule microarray, 635 nm fluorescence, primary screen (AID 1104).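 Also: score merges 667 nm emission intensity with spot signal to noise over triplicate slides.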 Particulars: EGFR binding, higher = more signal.
Assay [8] deals with Follistatin-related protein 3 (Homo sapiens) (UniProt O95633). The experiment in a line: compounds binding follistatin-related protein 3 – biochemical, small-molecule microarray, 635 nm fluorescence, primary screen (AID 1105).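 Also: score merges emission near 667 nm and signal to noise per printed spot across three slides.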 The note with it: FSTL3 binding, higher = more signal.
Assay [9] has as its target Dickkopf-related protein 1 (Homo sapiens) (UniProt O94907). As to the kind of experiment: small molecules binding DKK1 protein – biochemical, small-molecule microarray, 635 nm fluorescence scan, primary screen (AID 1106).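 Also: score merges emission near 667 nm with signal to noise over three replicate slides.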 Particulars: higher = more signal.
For assay [10], the system named is Inhibin beta A chain (activin A). As to the kind of experiment: small molecules binding activin A – biochemical, small-molecule microarray, 635 nm fluorescence scan, primary screen (AID 1107).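 Also: mouse activin A protein probed at 4.33 µg/mL on printed slides; score merges bound-protein fluorescence near 667 nm with spot signal-to-noise.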 The note with it: INHBA, higher = more signal.
Assay [11] relates to Human papillomavirus type 1a protein E7 (residues 44-93). The experiment in a line: small molecules binding HPV E7 44-93 – biochemical, small-molecule microarray, residues 44-93, 635 nm fluorescence, primary screen (AID 1108).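 Also: E7 fragment applied at 1 µg/mL in TBST for 1 h at 4 C; score combines spot fluorescence with its signal to noise ratio.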 The note with it: fluorescence 635 nm, higher = more signal.
The nature of assay [12]: hepatitis C replication reporter changes, two-sided – Huh7 cells, luciferase reporter, HCV replication inhibitor project, primary screen (AID 1109).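 Also: huh7 hepatoma cells harbouring a luciferase neomycin HCV replicon reporter; luciferase luminescence as measure of HCV replicon replication; test concentration not given here.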 The note with it: Huh7 HCV replicon luciferase reporter, 48 h; higher = more signal.
Assay [13] addresses Left-right determination factor 2 (Homo sapiens) (UniProt O00292). As to the kind of experiment: small molecules binding LEFTY2 protein – biochemical, small-molecule microarray, 635 nm fluorescence scan, primary screen (AID 1110). The note with it: higher = more signal.
For assay [14], the target named is Calmodulin-1 (Homo sapiens) (UniProt P0DP23). The experiment in a line: small molecules binding calmodulin-1 with EGTA – biochemical, small-molecule microarray, Cy5-labelled CALM1, profiling panel (AID 1111).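 Also: labelled calmodulin applied in Tris saline Tween buffer holding calcium plus EGTA and DTT.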 The note with it: Cy5-CALM1 binding fluorescence, higher = more signal.
Assay [15] shares this target. The experiment in a line: small molecules binding Ca-loaded calmodulin-1 – biochemical, small-molecule microarray, Cy5-labelled CALM1, plus calcium, artefact control for SMM control-protein annotation, profiling panel (AID 1112).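 Also: score merges spot fluorescence with signal to noise from triplicate slides.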 Particulars: Cy5-CALM1 binding fluorescence, higher = more signal.
The nature of assay [16]: probe aWnt5a binding to arrayed compounds – biochemical, biotinylated probe, 635/667 nm fluorescence, primary screen (AID 1113).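 Also: score merges 667 nm fluorescence intensity with signal-to-noise per printed feature.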 Particulars: small-molecule microarray, higher = more signal.
A short description of assay [17]: probe aShh binding to arrayed compounds – biochemical, biotinylated probe, 635/667 nm fluorescence, primary screen (AID 1114).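 Also: probe is biotin-labelled aShh protein from a stem cell growth factor screen; measures binding of labelled protein to compounds printed on the slide; score merges feature fluorescence at 667 nm with signal-to-noise.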 The note with it: small-molecule microarray, higher = more signal.
Assay [18] is described as follows: probe aNog binding to arrayed compounds – biochemical, biotinylated probe, 635/667 nm fluorescence, primary screen (AID 1115).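 Also: probe is biotinylated aNog protein used at 0.15 µg/mL for 1 h at 4 C; z-score combines 667 nm fluorescence of each spot with its signal to noise.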 The note with it: small-molecule microarray, higher = more signal.
Assay [19] has as its target Torsin-1A-interacting protein 1 (Homo sapiens) (UniProt Q5JTV8). As to the kind of experiment: compound microarray binding of lysate hLAP1 – cell lysate, small-molecule microarray, COS7 lysate, 635/667 nm fluorescence, primary screen (AID 1116). Particulars: 635 nm fluorescence, higher = more signal.
Assay [20] deals with Alpha-bungarotoxin (Bungarus multicinctus) (UniProt P60615). The experiment in a line: compounds binding labelled alpha-BTX control protein – biochemical, small-molecule microarray, Alexa647 label, 635/667 nm fluorescence, artefact control for SMM control protein annotation, profiling panel (AID 1117). Particulars: alpha-BTX-A647 binding fluorescence, higher = more signal.

The structures appear in SMILES notation. Activity calls are given as the source filed them.

Sequence of Epidermal growth factor receptor (Homo sapiens) (P00533 whole entry, looked up): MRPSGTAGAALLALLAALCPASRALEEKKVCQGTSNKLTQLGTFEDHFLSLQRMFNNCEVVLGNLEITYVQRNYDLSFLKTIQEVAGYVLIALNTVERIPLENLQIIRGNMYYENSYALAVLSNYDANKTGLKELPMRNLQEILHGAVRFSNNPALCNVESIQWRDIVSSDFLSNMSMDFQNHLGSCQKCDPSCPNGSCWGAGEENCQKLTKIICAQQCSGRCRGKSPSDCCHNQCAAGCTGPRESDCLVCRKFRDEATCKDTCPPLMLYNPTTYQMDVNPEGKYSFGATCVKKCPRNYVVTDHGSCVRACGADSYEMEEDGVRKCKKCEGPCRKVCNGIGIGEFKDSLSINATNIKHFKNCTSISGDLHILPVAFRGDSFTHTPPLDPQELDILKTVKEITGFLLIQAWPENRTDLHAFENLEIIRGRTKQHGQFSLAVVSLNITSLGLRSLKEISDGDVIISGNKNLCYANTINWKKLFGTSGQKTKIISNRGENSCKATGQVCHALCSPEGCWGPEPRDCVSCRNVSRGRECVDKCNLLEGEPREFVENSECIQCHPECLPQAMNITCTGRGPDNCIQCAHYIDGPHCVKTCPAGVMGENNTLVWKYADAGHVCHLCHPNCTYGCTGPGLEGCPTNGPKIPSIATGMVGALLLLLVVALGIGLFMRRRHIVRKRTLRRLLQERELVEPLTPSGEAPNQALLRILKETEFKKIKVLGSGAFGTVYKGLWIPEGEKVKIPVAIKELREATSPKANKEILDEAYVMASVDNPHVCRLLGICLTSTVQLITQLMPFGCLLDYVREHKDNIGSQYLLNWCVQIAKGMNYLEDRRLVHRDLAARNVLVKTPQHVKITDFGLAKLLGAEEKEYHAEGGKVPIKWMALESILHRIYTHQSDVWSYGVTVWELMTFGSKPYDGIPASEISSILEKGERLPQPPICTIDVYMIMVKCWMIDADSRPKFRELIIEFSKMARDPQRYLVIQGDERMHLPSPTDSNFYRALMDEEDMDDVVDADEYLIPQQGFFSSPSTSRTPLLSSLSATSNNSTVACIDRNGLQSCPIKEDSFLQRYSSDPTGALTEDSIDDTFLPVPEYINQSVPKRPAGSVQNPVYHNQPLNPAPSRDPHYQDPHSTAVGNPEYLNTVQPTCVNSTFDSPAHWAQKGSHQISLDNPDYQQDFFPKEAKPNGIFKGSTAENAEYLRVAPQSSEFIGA
Sequence of Left-right determination factor 2 (Homo sapiens) (O00292 whole entry, looked up): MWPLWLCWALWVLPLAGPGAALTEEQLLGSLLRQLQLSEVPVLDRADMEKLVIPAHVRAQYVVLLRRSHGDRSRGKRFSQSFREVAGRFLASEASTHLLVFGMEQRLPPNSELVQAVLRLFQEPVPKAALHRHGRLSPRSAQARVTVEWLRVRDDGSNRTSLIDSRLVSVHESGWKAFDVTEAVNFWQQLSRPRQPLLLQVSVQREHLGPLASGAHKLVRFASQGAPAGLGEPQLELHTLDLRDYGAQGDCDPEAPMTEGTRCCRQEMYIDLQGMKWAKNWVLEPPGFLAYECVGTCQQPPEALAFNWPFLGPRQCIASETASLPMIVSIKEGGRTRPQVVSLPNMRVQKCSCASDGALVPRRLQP
Sequence of Dickkopf-related protein 1 (Homo sapiens) (O94907 whole entry, looked up): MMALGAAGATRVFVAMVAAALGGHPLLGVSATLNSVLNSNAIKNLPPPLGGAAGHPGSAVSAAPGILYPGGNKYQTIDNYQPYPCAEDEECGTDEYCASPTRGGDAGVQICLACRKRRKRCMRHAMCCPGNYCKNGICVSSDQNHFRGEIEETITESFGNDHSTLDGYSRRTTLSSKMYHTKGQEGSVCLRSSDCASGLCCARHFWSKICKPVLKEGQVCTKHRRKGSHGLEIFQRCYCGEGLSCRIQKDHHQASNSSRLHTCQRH
Sequence of Torsin-1A-interacting protein 1 (Homo sapiens) (Q5JTV8 whole entry, looked up): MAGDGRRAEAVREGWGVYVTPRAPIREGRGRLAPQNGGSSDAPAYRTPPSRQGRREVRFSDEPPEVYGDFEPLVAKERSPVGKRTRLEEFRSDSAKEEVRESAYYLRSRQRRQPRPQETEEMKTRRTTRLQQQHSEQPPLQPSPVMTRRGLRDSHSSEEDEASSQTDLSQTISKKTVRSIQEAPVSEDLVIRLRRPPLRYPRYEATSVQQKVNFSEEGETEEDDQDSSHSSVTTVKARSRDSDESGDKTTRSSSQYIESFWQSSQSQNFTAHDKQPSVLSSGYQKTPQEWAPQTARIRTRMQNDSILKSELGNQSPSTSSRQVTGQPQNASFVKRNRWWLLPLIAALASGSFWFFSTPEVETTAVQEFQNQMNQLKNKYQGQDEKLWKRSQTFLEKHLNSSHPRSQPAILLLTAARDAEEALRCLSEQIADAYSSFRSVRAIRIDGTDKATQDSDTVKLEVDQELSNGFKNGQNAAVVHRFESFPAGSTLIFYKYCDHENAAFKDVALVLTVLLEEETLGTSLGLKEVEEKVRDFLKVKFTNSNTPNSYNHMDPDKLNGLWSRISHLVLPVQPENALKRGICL
Sequence of Fibroblast growth factor 10 (Homo sapiens) (O15520 whole entry, looked up): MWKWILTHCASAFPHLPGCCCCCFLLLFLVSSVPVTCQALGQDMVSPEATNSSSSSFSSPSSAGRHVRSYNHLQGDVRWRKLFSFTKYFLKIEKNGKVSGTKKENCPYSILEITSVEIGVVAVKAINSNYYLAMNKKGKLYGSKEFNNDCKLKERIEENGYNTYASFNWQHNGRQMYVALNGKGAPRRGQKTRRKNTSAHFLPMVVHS
Sequence of Alpha-bungarotoxin (Bungarus multicinctus) (P60615 whole entry, looked up): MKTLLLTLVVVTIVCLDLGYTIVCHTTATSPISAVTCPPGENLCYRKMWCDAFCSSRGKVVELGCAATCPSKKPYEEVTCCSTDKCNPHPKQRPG
Sequence of Follistatin-related protein 3 (Homo sapiens) (O95633 whole entry, looked up): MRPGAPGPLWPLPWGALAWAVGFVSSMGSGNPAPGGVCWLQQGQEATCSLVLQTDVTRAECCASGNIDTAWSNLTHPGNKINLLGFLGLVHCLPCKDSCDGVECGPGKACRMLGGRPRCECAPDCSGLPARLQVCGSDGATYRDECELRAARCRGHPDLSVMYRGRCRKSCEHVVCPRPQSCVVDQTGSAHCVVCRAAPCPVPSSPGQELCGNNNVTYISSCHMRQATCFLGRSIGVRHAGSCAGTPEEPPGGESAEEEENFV

As to `C=CC[C@@]1(C(=O)NCCN2CCOCC2)N=C(c2ccc(OCCCO)cc2)O[C@@H]1c1ccccc1CN=[N+]=[N-]`, the composite z-score in assay [1] was 1.02; in assay [2] it was 1.06; in assay [3] it was 1.3; in assay [5] it was 0.205; in [6] it was 0.62; in assay [7], -0.357. In addition, the composite z-score is 0.221 in assay [8]; 0.137 in assay [9]; 1.46 in assay [10]; 0.947 in assay [11]; -0.325 in [13]; 1.42 in [14]. Moreover, the composite z-score is 0.555 in assay [15]; -0.154 in assay [16]; 0.0822 in assay [17]; 0.104 in [18]; 1.77 in assay [19]; 0.604 in assay [20]. Further, the z-score in assay [4] is -1.05 (inactive); in assay [12] it was -1.74.

Take `O=C1[C@H]2C=C(Br)[C@H](C[C@@H]2OCCOCCO)[C@@]12CO2`: the composite z-score in [1] is 0.146; in assay [2] it was -0.119; in assay [3] it was -0.115; in assay [5], 0.527; in [6], 0.144; in assay [7] it was 0.475. Besides, the composite z-score was 0.118 in [8]; 0.18 in assay [9]; 1.02 in assay [10]; 0.0617 in assay [11]; 0.348 in [13]; -0.2 in assay [14]. For the same compound, the composite z-score is -0.341 in assay [15]; -0.0944 in [16]; -0.0769 in [17]; -0.303 in [18]; 0.0452 in [19]; 0.554 in assay [20]. The z-score is 0.651 (inactive) in assay [4] and -1.85 in [12].

Consider `COC(=O)[C@@]1(Cc2ccc(OC)cc2)[C@H]2c3cc(C(=O)N(C)C)n(Cc4ccc(OC)c(OC)c4)c3C[C@H]2CN1C(=O)c1ccccc1`, for which the composite z-score in [1] is 0.851; in [2], 0.476; in [3], 1.16; in assay [5] it was 0.81; in assay [6], 1.28; in assay [7], 0.149. Moreover, the composite z-score in assay [8] is 0.943; in [9], -0.649; in assay [10], 0.807; in [11], 1.46; in assay [13], 0.0549; in [14], 1.8. In addition, the composite z-score came out at 1.08 in [15]; 0.294 in [16]; 0.173 in assay [17]; 1.03 in assay [18]; 1.15 in [19]; 1.73 in assay [20]. Besides, the figures for the z-score in [4] and in assay [12] were -2.25 (inactive) and -1.09, respectively.

In the case of `[N-]=[N+]=NCc1ccccc1C[C@]1(C(N)=O)N=C(c2ccc(OCCCO)cc2)O[C@H]1c1ccccc1N=[N+]=[N-]`, the composite z-score in assay [1] is 0.573; in [2], 0.911; in [3] it was 1.16; in [5], 0.617; in assay [6] it was 1; in [7] it was -0.236. The composite z-score in assay [8] was 0.416; in assay [9] it was -0.322; in [10] it was 1.45; in [11], 1.4; in [13] it was 0.308; in assay [14], 1.18. The composite z-score was 0.596 in [15]; 0.193 in assay [16]; 0.232 in assay [17]; 1.08 in assay [18]; 1.71 in assay [19]; 1.24 in assay [20]. Moreover, the z-score in assay [4] was -0.288 (inactive); in assay [12] it was -0.507.

Consider `CN1C(=O)C2C=CC(C(O)C(C)(C)C)N(Nc3ccccc3)C2C1=O` (stereo not given), for which the composite z-score in [1] is 1.24; in assay [2] it was -0.108; in [3], 0.211; in [5] it was -0.0353; in assay [6], -0.0258; in assay [7], -0.639. For the same compound, the composite z-score in assay [8] is -0.543; in assay [9] it was -0.406; in [10] it was 0.941; in assay [11], -0.911; in assay [13], -0.428; in [14], -0.0143. The composite z-score in [15] is -0.395; in assay [16], -0.0405; in assay [17] it was -0.24; in assay [18], 0.779; in assay [19] it was -0.0378; in assay [20], 0.531. Besides, the z-score was 1.06 (inactive) in [4] and 0.813 in assay [12].

(Values after PubChem BioAssay.)
